ssDAF12 agonist: activators of S. stercoralis DAF-12 nuclear receptor. HEK293 ssDAF-12/GRIP1 lit1-tk-luc reporter, luminescence; % of 3 µM dafachronic acid response. activation, % at 6.8 µM. 370,000 tested, 1% active;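 active means activation above the mean over all tested compounds plus 3 SD, cut at about 0.9% in these data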
DAX1 inh-1: inhibits human nuclear receptor DAX1; HEK293 Gal4-DAX1 luciferase reporter, luminescence; inhibition, % at 6.75 µM; 340,000 tested, 0.99% active; AID 504766;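 active means inhibition above the mean over all tested compounds plus 3 SD, cut at about 4.2% in these data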;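 further: inhibition shows as a rise in luminescence from relieved DAX1 repression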
Target sequence (P51843 207-470 limits assumed): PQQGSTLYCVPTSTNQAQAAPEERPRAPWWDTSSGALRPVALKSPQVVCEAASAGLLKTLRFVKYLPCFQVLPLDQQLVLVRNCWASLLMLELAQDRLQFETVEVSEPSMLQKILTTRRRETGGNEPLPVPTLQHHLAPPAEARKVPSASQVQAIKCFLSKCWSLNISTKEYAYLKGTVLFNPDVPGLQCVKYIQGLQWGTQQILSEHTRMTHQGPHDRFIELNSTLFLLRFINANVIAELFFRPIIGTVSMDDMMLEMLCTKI
hcDAF12 agonist: activators of H. contortus DAF-12 nuclear receptor. activation, % at 6.8 µM. 370,000 tested, 1.4% active. HEK293 hcDAF-12 lit1-tk-luc reporter, luminescence; 0% DMSO, 100% Δ7-dafachronic acid. AID 652067;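 active means activation above the mean of all tested compounds plus 3 SD, cut at about 5.5% in these data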
hgDAF12 agonist: activates the H. glycines DAF-12 receptor ligand-binding domain | HEK293 GAL4-hgDAF12 UAS-luciferase reporter, agonist luminescence; normalized to butyrate control | activation, % at 6.8 µM | 370,000 tested, 1.8% active | AID 687014;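 active means activation above a cutoff set at the mean of all screened compounds plus 3 SD, cut at about 10% in these data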
SMARCA2 activ: activators of SMARCA2 function | MG213 cells, MMTV-luciferase reporter, dexamethasone, overnight | activation, % at 9.1 µM | 370,000 tested, 1% active; in the data active means activation above about 7.8%
DAX1 inh-2: inhibitors of DAX1 repression of SF-1 activated StAR promoter; inhibition, % at 6.8 µM; 370,000 tested, 1.1% active; HEK293T StAR-luciferase reporter, SF-1/DAX-1 repression relief; AID 652010;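 active means inhibition above the mean over all tested compounds plus 3 SD, cut at about 3.6% in these data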;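 further: higher inhibition means more luminescence from relief of DAX-1 repression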
SMARCA2 act conf: SMARCA2 activation, confirmation screen. shares compounds with SMARCA2 activ. MG213 cells, MMTV-luciferase with dexamethasone, luminescence, overnight; MG213 cells expressing E1A, Rb sequestered; DMSO wells 0%, reference activator 100%. activation, % at 9.1 µM. 3,500 tested, 30% active;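 active means activation above its plate's cutoff, the mean activation of tested wells plus 3 SD, cut at about 7.9% in these data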
GAL4-VP16 Luc: activates GAL4-VP16 luciferase, flagging SMARCA2 activator hits | activation, % at 9.1 µM | 3,500 tested, 41% active | HEK293 GAL4-VP16 pG5luc reporter, luciferase luminescence; scaled: DMSO wells 0%, SAHA wells 100% | shares compounds with SMARCA2 activ;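 active means activation above the solvent-only control well mean plus 3 SD, averaged across control plates, cut at about 5.2% in these data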
Numbers stand for hits. Most compounds without a hit are left out; they make up all but 4.8% or so of the library.

Screening O=C(c1ccc(Cl)c(Cl)c1)c1cnc(Nc2ccccc2)s1 returned ssDAF12 agonist inactive, DAX1 inh-1 inactive, hcDAF12 agonist inactive, hgDAF12 agonist inactive, SMARCA2 activ inactive and DAX1 inh-2 inactive.
CCN(Cc1ccccc1)S(=O)(=O)c1cc(C(=O)NC2CCCCCC2)ccc1OC was read as ssDAF12 agonist inactive, DAX1 inh-1 inactive, hcDAF12 agonist inactive, hgDAF12 agonist inactive, SMARCA2 activ inactive and DAX1 inh-2 inactive.
Screening COc1ccc(CN(C)C(=O)c2ccc3c(=O)n4c(nc3c2)CCC4)cc1 returned ssDAF12 agonist inactive, DAX1 inh-1 inactive, hcDAF12 agonist inactive, hgDAF12 agonist inactive, SMARCA2 activ 8.2, DAX1 inh-2 inactive, SMARCA2 act conf inactive and GAL4-VP16 Luc inactive.
For Cc1cc(OCC(=O)OCC(=O)NC2CCCC2)ccc1Cl the results were ssDAF12 agonist inactive, DAX1 inh-1 inactive, hcDAF12 agonist inactive, hgDAF12 agonist inactive, SMARCA2 activ 11, DAX1 inh-2 inactive, SMARCA2 act conf inactive and GAL4-VP16 Luc inactive.
For Cc1ccc(C)c(C(=O)Cn2ncc(Cl)c(Cl)c2=O)c1 the results were ssDAF12 agonist inactive, DAX1 inh-1 inactive, hcDAF12 agonist inactive, hgDAF12 agonist inactive, SMARCA2 activ 30, DAX1 inh-2 inactive, SMARCA2 act conf inactive and GAL4-VP16 Luc inactive.
Screening C#CCNC(=O)c1cc2cccnc2nc1N returned ssDAF12 agonist inactive, hcDAF12 agonist inactive, hgDAF12 agonist inactive, SMARCA2 activ inactive and DAX1 inh-2 inactive.
Screening CCCCC#CC(CC)NCc1ccc(OC)cc1OC (stereo unspecified) returned ssDAF12 agonist inactive, hcDAF12 agonist inactive and hgDAF12 agonist inactive.
Screening COc1cccc2sc(Nc3nnc(-c4ccccc4Cl)o3)nc12 returned ssDAF12 agonist inactive, DAX1 inh-1 inactive, hcDAF12 agonist inactive, hgDAF12 agonist inactive, SMARCA2 activ 8.8, DAX1 inh-2 inactive, SMARCA2 act conf inactive and GAL4-VP16 Luc inactive.
For O=C(O)CSCC(=O)NC1CCCc2ccccc21 (stereo unspecified) the results were ssDAF12 agonist inactive, DAX1 inh-1 inactive, hcDAF12 agonist inactive, hgDAF12 agonist inactive, SMARCA2 activ inactive and DAX1 inh-2 inactive.
For COC(=O)c1cc(C(=O)Nc2nnc(CC(C)C)s2)cc([N+](=O)[O-])c1 the results were ssDAF12 agonist inactive, DAX1 inh-1 inactive, hcDAF12 agonist inactive, hgDAF12 agonist inactive, SMARCA2 activ 12, DAX1 inh-2 inactive, SMARCA2 act conf inactive and GAL4-VP16 Luc inactive.
For COC(=O)[C@H](Cc1ccccc1)N1CC=CS1(=O)=O the results were ssDAF12 agonist inactive, hcDAF12 agonist inactive, hgDAF12 agonist inactive, SMARCA2 activ inactive and DAX1 inh-2 inactive.
CCOc1ccc2nc(SCC#N)c(C#N)cc2c1 was read as ssDAF12 agonist inactive, DAX1 inh-1 inactive, hcDAF12 agonist inactive, hgDAF12 agonist inactive, SMARCA2 activ 8.8, DAX1 inh-2 inactive, SMARCA2 act conf 7.8 and GAL4-VP16 Luc 6.6.
Screening O=C1CCC[C@H]2C[C@H](NCc3ccc(Cl)c(C(F)(F)F)c3)CC[C@]23CCCN13 returned ssDAF12 agonist inactive, hcDAF12 agonist inactive and hgDAF12 agonist inactive.
`Cc1c(C(=O)OCC(=O)c2ccc3c(c2)OCCO3)oc2ccccc12` gave ssDAF12 agonist inactive, DAX1 inh-1 inactive, hcDAF12 agonist inactive, hgDAF12 agonist inactive, SMARCA2 activ 8.0, DAX1 inh-2 inactive, SMARCA2 act conf inactive and GAL4-VP16 Luc inactive.
`Cc1ccc2c(c1)C(CS(=O)(=O)NC1CCCC1)NC2` (stereo unspecified) gave ssDAF12 agonist inactive, hcDAF12 agonist inactive, hgDAF12 agonist inactive, SMARCA2 activ inactive and DAX1 inh-2 inactive.
O=C(Nc1ccccc1Oc1ccccc1)NC1CCCCN(Cc2cccc(Cl)c2)C1=O (stereo unspecified) was read as ssDAF12 agonist inactive, hcDAF12 agonist inactive, hgDAF12 agonist inactive, SMARCA2 activ inactive and DAX1 inh-2 inactive.
`CN(C)/N=C/c1cc([N+](=O)[O-])ccc1O` gave ssDAF12 agonist inactive, DAX1 inh-1 inactive, hcDAF12 agonist inactive, hgDAF12 agonist inactive, SMARCA2 activ inactive and DAX1 inh-2 inactive.
COc1ccc2c(c1)c1nc3n(c(=O)c1n2CC(=O)Nc1ccccc1)CCCS3 was read as ssDAF12 agonist inactive, DAX1 inh-1 inactive, hcDAF12 agonist inactive, hgDAF12 agonist inactive, SMARCA2 activ 11, DAX1 inh-2 inactive, SMARCA2 act conf inactive and GAL4-VP16 Luc inactive.
For O=C(CCn1nnc(-c2cccs2)n1)NCc1cccs1 the results were ssDAF12 agonist inactive, hcDAF12 agonist inactive, hgDAF12 agonist inactive, SMARCA2 activ inactive and DAX1 inh-2 inactive.
Screening C/C=C/C=N\NC(=O)c1ccncc1 returned ssDAF12 agonist inactive, DAX1 inh-1 inactive, hcDAF12 agonist inactive, hgDAF12 agonist inactive, SMARCA2 activ 8.2, DAX1 inh-2 inactive, SMARCA2 act conf inactive and GAL4-VP16 Luc inactive.
For COc1ccc2[nH]c(=O)c(C(c3nnnn3C(C)(C)C)N(Cc3ccco3)CC3CCCO3)cc2c1 (stereo unspecified) the results were ssDAF12 agonist inactive, DAX1 inh-1 inactive, hcDAF12 agonist inactive, hgDAF12 agonist inactive, SMARCA2 activ 11.6, DAX1 inh-2 inactive, SMARCA2 act conf inactive and GAL4-VP16 Luc inactive.
Screening N#C/C(=C\c1ccc(O)c(O)c1)C(=O)Nc1ccccc1 returned ssDAF12 agonist inactive, DAX1 inh-1 inactive, hcDAF12 agonist inactive, hgDAF12 agonist inactive, SMARCA2 activ 9.8, DAX1 inh-2 inactive, SMARCA2 act conf inactive and GAL4-VP16 Luc inactive.
For CCc1ccc(OCC(=O)NC(=S)Nc2ccc(F)cc2)c(Br)c1 the results were ssDAF12 agonist inactive, DAX1 inh-1 inactive, hcDAF12 agonist inactive, hgDAF12 agonist inactive, SMARCA2 activ 8.9, DAX1 inh-2 inactive, SMARCA2 act conf inactive and GAL4-VP16 Luc inactive.
`CC1CCCC(C)N1CCCNC(=O)CN1C(=O)c2cccnc2Oc2ccc(Cl)cc21` (stereo unspecified) gave ssDAF12 agonist inactive, DAX1 inh-1 inactive, hcDAF12 agonist inactive, hgDAF12 agonist inactive, SMARCA2 activ 8.9, DAX1 inh-2 inactive, SMARCA2 act conf inactive and GAL4-VP16 Luc inactive.
Screening CN(Cc1ccccc1)C(=O)c1cccc(NC(=O)Cc2ccc(NC(=O)C3CCCN(S(=O)(=O)c4cccc([N+](=O)[O-])c4)C3)cc2)c1 (stereo unspecified) returned ssDAF12 agonist inactive, hcDAF12 agonist inactive, hgDAF12 agonist inactive, SMARCA2 activ inactive and DAX1 inh-2 inactive.
Screening COc1ccc(C(c2nnnn2C(C)(C)C)N2CCN(c3nc4ccccc4s3)CC2)cc1 (stereo unspecified) returned ssDAF12 agonist inactive, DAX1 inh-1 inactive, hcDAF12 agonist inactive, hgDAF12 agonist inactive, SMARCA2 activ 9.2, DAX1 inh-2 inactive, SMARCA2 act conf inactive and GAL4-VP16 Luc inactive.

High-throughput results deposited in PubChem BioAssay by The Scripps Research Institute Molecular Screening Center.
